Test results as given in PubChem BioAssay AID1159580 (chemical genetic matrix, 2015).
Values joined by “and” are separate entries in the source; they are usually repeats but may differ in a detail not shown here. Equal entries are not always repeated. The whole screen tested about 5,500 compounds, of which about 2,000 (36%) were called active. About 18% were inconclusive and are not listed. Cut-off read from the data, not from the text of the source: active = normalized growth mostly below about 0.91 (no sharp cut-off); inconclusive = no clear call, values can overlap the other calls; inactive = mostly above about 0.92. This is one part of the list.

Experiment: chemical genetic growth profiling, strain panel (AID 1159580);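 note: tested at 20 µM; growth read once vehicle control cultures reached saturation at 30 °C; 1 = growth at the plate median or of vehicle wells; lower values mean less growth of the strain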
Conditions: S. cerevisiae deletion strains, growth OD

Measured: normalized growth

C[C@@H]1O[C@@H](O[C@H]2CC[C@]3(C=O)C4CC[C@]5(C)[C@@H](C6=CC(=O)OC6)CC[C@]5(O)C4CC[C@]3(O)C2)[C@H](O)[C@H](O)[C@H]1O (stereo not given in full)
inactive: locus YAL021C, strain ccr4, stronger effect = lower value 1.02 | locus YAL026C, strain drs2, stronger effect = lower value 0.997 | locus YAL030W, strain snc1, stronger effect = lower value 0.998 | locus YBL061C, strain skt5, stronger effect = lower value 0.991 | locus YBR009C, strain hhf1, stronger effect = lower value 0.979 | locus YBR021W, strain FUR4, stronger effect = lower value 1.05 | locus YBR023C, strain chs3, stronger effect = lower value 0.999 | locus YBR171W, strain sec66, stronger effect = lower value 0.992 | locus YBR229C, strain ROT2, stronger effect = lower value 0.962 | locus YBR231C, strain swc5, stronger effect = lower value 0.987 | locus YBR279W, strain paf1, stronger effect = lower value 1 | locus YCL011C, strain gbp2, stronger effect = lower value 0.999 | locus YCL016C, strain dcc1, stronger effect = lower value 0.996 | locus YCL029C, strain bik1, stronger effect = lower value 0.985 | locus YCL061C, strain MRC1, stronger effect = lower value 1 | locus YCL069W, strain vba3, stronger effect = lower value 1.01 | locus YCR088W, strain abp1, stronger effect = lower value 0.997 | locus YDL005C, strain med2, stronger effect = lower value 0.999 | locus YDL035C, strain GPR1, stronger effect = lower value 0.999 | locus YDL040C, strain nat1, stronger effect = lower value 0.978 | locus YDL074C, strain BRE1, stronger effect = lower value 1.05 | locus YDL101C, strain DUN1, stronger effect = lower value 0.976 | locus YDL134C, strain PPH21, stronger effect = lower value 0.989 | locus YDL185W, strain tfp1, stronger effect = lower value 0.987 | locus YDL192W, strain arf1, stronger effect = lower value 0.99 | locus YDR001C, strain nth1, stronger effect = lower value 1 | locus YDR069C, strain doa4, stronger effect = lower value 0.984 | locus YDR101C, strain arx1, stronger effect = lower value 1.02 | locus YDR137W, strain rgp1, stronger effect = lower value 1.01 | locus YDR150W, strain NUM1, stronger effect = lower value 0.995 | locus YDR159W, strain sac3, stronger effect = lower value 0.95 | locus YDR162C, strain NBP2, stronger effect = lower value 0.934 | locus YDR195W, strain ref2 0.927 | locus YDR297W, strain sur2, stronger effect = lower value 0.996 | locus YDR318W, strain mcm21, stronger effect = lower value 0.979 | locus YDR334W, strain swr1, stronger effect = lower value 0.998 | locus YDR335W, strain msn5, stronger effect = lower value 1 | locus YDR388W, stronger effect = lower value 0.999 | locus YDR392W, strain spt3, stronger effect = lower value 0.88 | locus YDR502C, strain sam2, stronger effect = lower value 0.982 | locus YEL003W, strain gim4, stronger effect = lower value 0.999 | locus YEL037C, strain rad23, stronger effect = lower value 1.01 | locus YEL061C, strain CIN8 (second series), stronger effect = lower value 1 | locus YEL061C, strain CIN8, stronger effect = lower value 0.996 | locus YER015W, strain faa2, stronger effect = lower value 0.992 | locus YER016W, strain bim1, stronger effect = lower value 0.99 | locus YER110C, stronger effect = lower value 0.985 | locus YER111C, strain swi4, stronger effect = lower value 0.988 | locus YER155C, strain BEM2 (second series), stronger effect = lower value 0.978 | locus YER155C, strain BEM2, stronger effect = lower value 1.01 | locus YER167W, strain BCK2, stronger effect = lower value 0.999 | locus YFR010W, strain ubp6, stronger effect = lower value 0.999 | locus YGL078C, strain dbp3, stronger effect = lower value 0.989 | locus YGL086W, strain mad1, stronger effect = lower value 1.04 | locus YGL167C, strain pmr1, stronger effect = lower value 0.982 | locus YGL173C, strain kem1, stronger effect = lower value 0.99 | locus YGL227W, strain vid30, stronger effect = lower value 0.99 | locus YGL240W, strain doc1, stronger effect = lower value 0.969 | locus YGL248W, strain PDE1, stronger effect = lower value 0.976 | locus YGL253W, strain hxk2, stronger effect = lower value 0.992 | locus YGR078C, strain PAC10, stronger effect = lower value 0.974 | locus YGR135W, strain pre9, stronger effect = lower value 0.966 | locus YGR229C, strain SMI1, stronger effect = lower value 0.987 | locus YGR252W, strain gcn5, stronger effect = lower value 0.953 | locus YHR013C, strain ard1, stronger effect = lower value 0.954 | locus YHR027C, strain rpn1, stronger effect = lower value 0.996 | locus YHR030C, strain SLT2, stronger effect = lower value 1.01 and 0.997 | locus YHR079C, strain IRE1 (second series), stronger effect = lower value 1.01 | locus YHR079C, strain IRE1, stronger effect = lower value 0.992 | locus YHR094C, strain hxt1, stronger effect = lower value 0.986 | locus YHR129C, strain ARP1, stronger effect = lower value 1 | locus YHR142W, strain chs7, stronger effect = lower value 1.03 | locus YHR200W, strain rpn10, stronger effect = lower value 1 | locus YIL066C, strain RNR3, stronger effect = lower value 0.984 | locus YIL073C, strain SPO22, stronger effect = lower value 1.02 | locus YIL125W, strain kgd1, stronger effect = lower value 0.988 | locus YIR030C, strain dcg1, stronger effect = lower value 0.995 | locus YJL092W, strain hpr5, stronger effect = lower value 1 | locus YJL095W, strain BCK1 (second series), stronger effect = lower value 0.998 | locus YJL095W, strain BCK1, stronger effect = lower value 0.965 and 0.985 | locus YJL115W, strain asf1, stronger effect = lower value 0.999 | locus YJL129C, strain trk1, stronger effect = lower value 1.01 | locus YJL134W, strain LCB3, stronger effect = lower value 0.994 | locus YJL154C, strain vps35, stronger effect = lower value 1.01 | locus YJL164C, strain tpk1, stronger effect = lower value 1.01 | locus YJL166W, strain qcr8, stronger effect = lower value 0.99 | locus YJL168C, strain set2, stronger effect = lower value 0.99 | locus YJL187C, strain SWE1 (second series), stronger effect = lower value 0.97 | locus YJL187C, strain SWE1, stronger effect = lower value 1 | locus YJR043C, strain POL32, stronger effect = lower value 0.99
